Reference: PubChem BioAssay (NCI)
The panel holds about 83,000 compounds, 20% with a hit somewhere; the sample as a whole holds those more often.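 Negative percent growth values reflect cell death: -40 means 40% of the cells present at the start died, and -100 means all died.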 Values without a mark were called inactive. Calls of active or inactive are those of the source. The calls were made as follows: active = growth percent below 10; inactive = the rest.

Key:
Assay in all cases: NCI-60 one-dose screen, 48 h (100 = growth as untreated, 0 = no growth, -100 = all killed)
Conditions in all cases: 10 µM unless noted
NCI-H23 lung = tested on: NCI-H23 lung
NCI-H226 lung = tested on: NCI-H226 lung
NCI-H322M lung = tested on: NCI-H322M lung
HOP-62 NSCLC = tested on: HOP-62 NSCLC
NCI-H460 lung = tested on: NCI-H460 lung
HOP-92 NSCLC = tested on: HOP-92 NSCLC
NCI-H522 lung = tested on: NCI-H522 lung
A549/ATCC NSCLC = tested on: A549/ATCC NSCLC
786-0 renal = tested on: 786-0 renal
COLO 205 colon = tested on: COLO 205 colon
DU-145 prostate = tested on: DU-145 prostate
K-562 leukemia = tested on: K-562 leukemia
MALME-3M melanoma = tested on: MALME-3M melanoma
MDA-MB-231 breast = tested on: MDA-MB-231 breast
RXF 393 renal = tested on: RXF 393 renal
SF-268 CNS = tested on: SF-268 CNS
SF-295 CNS = tested on: SF-295 CNS
SF-539 CNS = tested on: SF-539 CNS
UACC-257 melanoma = tested on: UACC-257 melanoma
M14 melanoma = tested on: M14 melanoma

Row | Structure (SMILES) | growth (NCI-H23 lung) | growth (NCI-H226 lung) | growth (NCI-H322M lung) | growth (HOP-62 NSCLC) | growth (NCI-H460 lung) | growth (HOP-92 NSCLC) | growth (NCI-H522 lung) | growth (A549/ATCC NSCLC) | growth (786-0 renal) | growth (COLO 205 colon) | growth (DU-145 prostate) | growth (K-562 leukemia) | growth (MALME-3M melanoma) | growth (MDA-MB-231 breast) | growth (RXF 393 renal) | growth (SF-268 CNS) | growth (SF-295 CNS) | growth (SF-539 CNS) | growth (UACC-257 melanoma) | growth (M14 melanoma)
1 | C[C@H](Nc1ncnc2ccc(-c3cnc(Cl)c(NS(C)(=O)=O)c3)cc12)c1ccccc1 | -5.76% (active) | 1.56% (active) | -31.1% (active) | -16.3% (active) | 4.11% (active) | -11.7% (active) | -48.8% (active) | -49.8% (active) | -6.23% (active) | -93.2% (active) | -2.78% (active) | 17.2% | -43.1% (active) | -17.1% (active) | -54.5% (active) | -3.03% (active) | -25.6% (active) | -42.8% (active) | -18.4% (active) | -13.5% (active)
2 | CCOC(=O)c1cnc2c(-c3ccc(Cl)c(Cl)c3)cnn2c1 | 82% | 80.1% | 90.8% | 69.1% | 99.7% | 39.9% | 66.9% | 96.4% | 90.8% | 76.8% | 104% | 21.7% | 75.7% | 81.5% | 79.7% | 92.7% | 82.9% | 85.9% | 81.9% | 60%
3 | FC(F)(F)c1cc(Br)cc(-c2cc(-c3ccc4c(c3)OCCO4)[nH]n2)c1 | 40.1% | 53.8% | 45.4% | 52.2% | 5.69% (active) | 32% | 20.5% | 22.1% | 28.3% | -12.9% (active) | 23.8% | 14.6% | 48.4% | 1.68% (active) | 31.6% | 41.7% | 12.3% | -5.31% (active) | 80.4% | 20.1%
4 | O=S(=O)(Oc1ccc(-c2cn3ccsc3n2)cc1)c1cccc(C(F)(F)F)c1 | 109% | 90.2% | 103% | 110% | 104% | 106% | 94.6% | 98.9% | 102% | 113% | 103% | 96.9% | 91.3% | 101% | 100% | 110% | 98.3% | 101% | 99.6% | 101%
5 | CN1CCN(Cc2ccc(NC(=O)c3cncc(C#Cc4cnc5ccc(N6CCOCC6)nn45)c3)cc2C(F)(F)F)CC1 | -65.9% (active) | -62.3% (active) | -11.3% (active) | -79.7% (active) | -80.6% (active) | -25.6% (active) | -79.2% (active) | -84.9% (active) | -80.7% (active) | -87.3% (active) | -84.7% (active) | -0.943% (active) | -86.2% (active) | -56.4% (active) | -77.9% (active) | -62.1% (active) | -84.8% (active) | -90.8% (active) | -29.5% (active) | -74.4% (active)
6 | CCCCSC1=C(Cl)CN(c2ccc(Cl)cc2)C1=O | 102% | 96.1% | 107% | 106% | 93.4% | 96.6% | -4.15% (active) | 102% | 99.2% | 125% | 106% | 82.6% | 103% | 104% | 109% | 105% | 93% | 85.2% | 107% | 96.5%
7 | CN1CCN(Cc2ccc(NC(=O)c3cncc(C#Cc4cnc(N)nc4)c3)cc2C(F)(F)F)CC1 | 26.5% | 12.8% | 34.3% | 19.3% | 12.9% | -28.8% (active) | 36.5% | 38% | 40% | 13.2% | 34.4% | 5.93% (active) | -31.1% (active) | -7.34% (active) | 26.4% | 28.1% | 33.1% | 14.6% | 22.1% | -19.3% (active)
8 | Cn1cc(C2=C(c3coc4cc(Br)ccc34)C(=O)NC2=O)c2ccccc21 | 86.8% | 74.8% | 82.2% | 71% | 98.6% | 93.4% | 72% | 71.6% | 83.7% | 71.3% | 108% | 27.4% | 104% | 87.8% | 66.3% | 83.5% | 86.9% | 69.5% | 100% | 68.7%
